The campaign covered roughly 200,000 compounds. About 5,100 (2.5%) were called active. The list comes from a sample in which actives are over-represented; it also holds similar structures and randomly drawn compounds. Unmarked numbers belong to inactive results.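 How the source made its calls: active means activation above the screen-wide mean activation plus 3 SD (cut at about 130% in these data); inactive means the rest.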
assay: STAT1 signaling activators, primary screen, cell-based, HTS, luciferase reporter (AID 932); conditions: NIH 3T3 STAT1-luciferase reporter, IFN-gamma, luminescence; at 5.5 µM; active compounds read high; 100% = IFN-gamma alone, no compound;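 further: raw ratio to IFN-gamma control signal so 100% means no change and 0% no light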

Going from `CN(C)Cc1ccc(F)cc1Sc1cc(Cl)ccc1Cl` to `Cc1ccc(NC(=O)CN(C)CC(=O)Nc2cccc(F)c2)cc1[N+](=O)[O-]`, the activation (% of control) falls from 98.7% to 67.3%.

`O=C(COC(=O)Cn1cnc2ccccc21)Nc1cccc2c1C(=O)c1ccccc1C2=O` and `Cc1ccc(OCC(=O)Nn2cnc3ccccc32)cc1` are the same in activation (% of control): 104% for the first, 104% for the second.

Compared with `Cc1occc1C(=O)N1CCCc2ccccc21`, `O=C(c1cccc(C(=O)N2CCc3ccccc32)n1)N1CCc2ccccc21` is lower in activation (% of control): 104% for the first, 95.1% for the second.

Compared with `O=C(Cc1c(F)cccc1Cl)Nc1ccc(-n2cnnn2)cc1`, `COc1ccc(-n2nnnc2SCC(=O)Nc2ccccc2)cc1` is higher in activation (% of control): 98.6% for the first, 99.3% for the second.

`COc1ccc(NC(=O)CN2C(=O)C(c3ccccc3)=NC23CCCCCC3)cc1OC` and `Cc1ccccc1CC1(CO)CCCN(C(=O)c2cc(-c3ccccc3)no2)C1` (stereo not drawn) are the same in activation (% of control): 104% for the first, 104% for the second.

First: N#CC(=C1CCCC1)c1nc(-c2ccc(Cl)cc2)cs1
Second: N#C/C(=C1\CCCN1)c1nc(-c2ccccc2)cs1
The activation (% of control) of the first is higher: 110% for the first, 105% for the second.

Going from `O=C(CN(CC1CCCO1)C(=O)CNS(=O)(=O)c1ccc(F)cc1)NCc1ccco1` (stereo not drawn) to `CCN(CC(=O)NCc1cccs1)S(=O)(=O)c1ccc(NC(C)=O)cc1`, the activation (% of control) falls from 109% to 104%.

Compared with `COc1cc(OC)cc(-c2nc(=S)n3ccsc3n2)c1`, `CCOc1cccc(-n2nnnc2-c2ccc(OC)cc2)c1` is lower in activation (% of control): 108% for the first, 93.4% for the second.

Compared with `Cc1cc(=O)oc(C)c1C(=O)N1CCCCC1`, `Cc1cccc(C(=O)N2CCCN(C(=O)c3cccc(C)c3)CC2)c1` is lower in activation (% of control): 104% for the first, 103% for the second.

First: CC(=NCC1CCCO1)c1c(O)[nH]c(=O)[nH]c1=O (stereo not drawn)
Second: O=C(CS(=O)(=O)Cc1ccccc1)NCC1CCCO1 (stereo not drawn)
The activation (% of control) of the first is higher: 106% for the first, 94.5% for the second.

Compared with `COc1ccc(CCNC(=O)CN(c2ccccc2)S(C)(=O)=O)cc1`, `CCc1nnc(NC(=O)c2cccc(S(=O)(=O)N(C)c3ccc(OC)cc3)c2)s1` is lower in activation (% of control): 98% for the first, 86.1% for the second.

First: Cc1ccc(C(=O)N/C(=C\c2cccs2)C(=O)NCCc2ccccn2)cc1C
Second: Cc1cccc2c1N(CCOc1ccccc1)C(=O)C2=O
The activation (% of control) of the first is higher: 103% for the first, 99% for the second.

Going from `CN(C)C(=O)CSc1n[nH]c(-c2ccco2)n1` to `Cc1ccc(SCC(=O)c2sc(-c3ccccc3)nc2C)cc1`, the activation (% of control) rises from 101% to 102%.

Going from `CC(=O)OC(C(=O)NC1CCCCC1)c1ccccc1` (stereo not drawn) to `O=C(Cn1c(-c2cncs2)nc2ccccc21)NC1CCCC1`, the activation (% of control) rises from 95.8% to 103%.

Going from `C/C(=C/C(=O)N1CCN(C)CC1)C(=O)O` to `CC(=O)c1cccc(CN2CCC(CO)(Cc3ccccc3)CC2)c1`, the activation (% of control) rises from 88.6% to 96%.

Compared with `CCOn1c(=O)c(=O)n(O)c2ccccc21`, `COc1ccccc1C(=O)CSc1cccc[n+]1[O-]` is higher in activation (% of control): 95.6% for the first, 105% for the second.

Compared with `COC(=O)c1cccc([N+](=O)[O-])c1CS(=O)(=O)c1ccc(C)cc1`, `CC(=O)c1cccc(NC(=O)Nc2ccc(C)cc2)c1` is higher in activation (% of control): 98.8% for the first, 118% for the second.

Compared with `Cc1nc(C)c(-c2csc(NCCc3ccccc3)n2)s1`, `CC(C)Oc1ccc(Cc2n[nH]c(=S)n2Cc2ccccc2)cc1Cl` is lower in activation (% of control): 102% for the first, 90.5% for the second.

First: O=c1oc2ccccc2cc1-c1csc(Nc2ccc(O)cc2)n1
Second: Cc1nc2ccccc2cc1C(=O)N/N=C/c1ccc([N+](=O)[O-])cc1
The activation (% of control) of the first is higher: 117% for the first, 93.6% for the second.

Going from `CC1(C)CC(=O)C2=C(C1)Nc1cc(C(=O)c3ccccc3)ccc1NC2c1ccccn1` (stereo not drawn) to `COCc1ccc(C(=O)N2CCc3c([nH]c4ccccc34)C2c2ccccn2)s1` (stereo not drawn), the activation (% of control) falls from 104% to 94%.

First: CCN1CCN(C(C(=O)NC2CCCC2)c2cc3c(cc2[N+](=O)[O-])OCO3)CC1 (stereo not drawn)
Second: CCN1CCc2nc(NC(=O)c3cc(F)c(F)cc3Cl)sc2C1
The activation (% of control) of the first is lower: 107% for the first, 111% for the second.

Compared with `Cc1nc(-c2ccccc2)sc1C(=O)/C=C/c1ccccc1`, `Cc1cccc(NC(=O)Nc2nnc(-c3ccccc3)o2)c1` is lower in activation (% of control): 105% for the first, 99.5% for the second.

Compared with `Cc1cccc(C(=O)c2cccc(C)c2)c1`, `CN=C(c1ccccc1)c1c(C)cccc1C` is lower in activation (% of control): 103% for the first, 93.1% for the second.

Going from `N/C(=N\OC(=O)c1cc(-c2ccccc2)nc2ccccc12)c1ccncc1` to `O=C(O)CC1S/C(=N\N=C/c2ccccc2O)N(c2ccc(O)cc2)C1=O` (stereo not drawn), the activation (% of control) rises from 99.8% to 102%.

First: O=C(CC1C(=O)NCCN1Cc1ccc(-c2ccccc2)cc1)NCC1CCOCC1 (stereo not drawn)
Second: O=C(Cc1csc(Nc2nc(=S)[nH]c3ccccc23)n1)NCCCN1CCN(c2cccc(Cl)c2)CC1
The activation (% of control) of the first is higher: 102% for the first, 90.9% for the second.

Compared with `CCn1c(/C=C/Nc2ccccc2)[n+](CC)c2ccc(C(=O)OCC(F)(F)F)cc21`, `COCCOCCn1cnc2ccccc21` is higher in activation (% of control): 88.3% for the first, 104% for the second.

First: Cc1cc(O)c(NC(=O)c2ccc(C)c([N+](=O)[O-])c2)cc1C
Second: NC(=S)N/N=C/c1ccc([N+](=O)[O-])cc1
The activation (% of control) of the first is lower: 103% for the first, 121% for the second.

With `O=C(c1cnn2ccccc12)N1CCc2ccccc21` the activation (% of control) was 136% (active).
With `N#CC(=C1SC=CS1)c1nc(-c2ccccc2)cs1` the activation (% of control) was 133% (active).
For `Cc1ccc2cc3cc(C(=O)N4CCCCCC4)oc3nc2c1`, the activation (% of control) was 169% (active).
With `O=C1C(C=NCC2CCCO2)=C(O)c2ccccc21` (stereo not drawn) the activation (% of control) was 137% (active).
In the case of `COc1ccc(-n2nnnc2-c2nc3ccccc3s2)cc1`, the activation (% of control) was 166% (active).
In the case of `O=C(/C=C/c1cnc2ccccc2n1)NC1CCCCCC1`, the activation (% of control) was 142% (active).
With `CCNc1nc(-c2cc3ccccc3o2)cs1` the activation (% of control) was 176% (active).
For `Cc1nc(-c2ccccc2)sc1C(=O)/C=C/N(C)C`, the activation (% of control) was 147% (active).
With `Cc1cccc(/C(N)=N/OC(=O)c2ccccc2Cl)c1` the activation (% of control) was 138% (active).
In the case of `Cc1ccc(NC(=O)Nc2ccccc2)c(Br)c1`, the activation (% of control) was 164% (active).
For `COC(=O)CCC(=O)N1CCCC(CO)(Cc2ccccc2)C1` (stereo not drawn), the activation (% of control) was 146% (active).
With `COC(=O)c1ccc(-n2cnc3ccccc32)nc1` the activation (% of control) was 129% (active).
For `Cc1ccc(NC(=O)c2sccc2C)cc1[N+](=O)[O-]`, the activation (% of control) was 138% (active).
With `Cc1ccsc1C(=O)N/N=C/c1ccc([N+](=O)[O-])cc1` the activation (% of control) was 146% (active).

— PubChem BioAssay AID932 (The Scripps Research Institute Molecular Screening Center, 2007)
